HCV inhibitor: qHTS Assay for Inhibitors of Hepatitis C Virus (HCV). Huh7.5.1 HCVcc-Cre infection, luciferase reporter, 44 h. Potency, µM (highest dose often 41.8 µM), without a hit: at the top dose activity change, negative = inhibition, most hits filed as inhibitors. hit rate 3.4% among 340,000. AID 651820, 2012; also: % is scaled to controls: 0 for no effect and ±100 for the full control effect
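Compounds are dispensed onto cells plated 4 h earlier at 1,000 per well, with HCVcc-Cre virus (about 0.5 moi) added next. Following 44 h of culture, luminescent signal is measured for 15 sec after 15 min with substrate at room temperature.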
Vaccinia mCherry: qHTS for Stage-Specific Inhibitors of Vaccinia Orthopoxvirus: mCherry Reporter Primary qHTS; Vaccinia virus mCherry reporter infection, fluorescence; hit rate 0.63% among 310,000; Potency, µM (top dose mostly 36.5 µM), for inactives: top-dose activity change, negative = inhibition, most hits filed as inhibitors; calls by dose curve; tested in A549 cells; also: % is scaled to controls: 0 for no effect and ±100 for the full control effect; nearly all actives have a fitted effect of over 35% in size
Pf growth 96h: Primary qHTS for delayed death inhibitors of the malarial parasite plastid, 96 hour incubation; Potency, µM (top dose mostly 28.7 µM), inactives show top-dose activity change, negative = inhibition, hits mostly inhibitors; P. falciparum luciferase reporter growth, 96 h; AID 504834, 2011; hit rate 6.9% among 320,000; also: % is scaled to controls: 0 for no effect and ±100 for the full control effect
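Two-generation exposure (96 h) targets delayed-death phenotype. Reporter parasites carrying integrated firefly luciferase, in red cells at 2% hematocrit and 0.05% parasitemia final, kept at 37 C, 5% CO2; luminescence loss indicates inhibition.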
Vaccinia Venus: qHTS for Stage-Specific Inhibitors of Vaccinia Orthopoxvirus: Venus Reporter Primary qHTS; Vaccinia virus Venus reporter expression, fluorescence; Potency, µM (titrated, usually from 36.5 µM), for inactives: at the top dose activity change, negative = inhibition, hits mostly inhibitors; hit rate 0.46% among 330,000; calls by dose curve; tested in A549 cells; also: % is scaled to controls: 0 for no effect and ±100 for the full control effect; nearly all actives have a fitted effect of over 30% in size
NS1 function inh: qHTS Assay for Inhibitors of Influenza NS1 Protein Function; Potency, µM (titrated, usually from 46.1 µM), for the others: at the top dose activity, positive = more growth; hit rate 0.4% among 270,000; AID 2326, 2010; calls by dose curve; also: actives are rising curves; nearly all actives have a fitted effect of over 50% in size
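Compounds were scored for reversing the slow growth caused by influenza A NS1 in S. cerevisiae, measured by optical density at 600 nm. Assay medium contained 2% galactose at pH 6.0; NS1-free yeast of the same strain were the positive control.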
Pf growth 48h: Primary qHTS for delayed death inhibitors of the malarial parasite plastid, 48 hour incubation; P. falciparum luciferase growth in erythrocytes, 48 h; Potency, µM (titrated, usually from 28.7 µM), for inactives: at the top dose activity change, negative = inhibition, hits mostly inhibitors; hit rate 5.9% among 310,000; also: % is scaled to controls: 0 for no effect and ±100 for the full control effect
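In quantitative HTS format, infected erythrocytes bearing luciferase-reporter parasites were treated for a single generation at 37 C. Luminescence after adding detection reagent served as the growth measure.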
* = called active by the depositor; [ ] = dose if it differs, or a comment. This is a sample that favours compounds with a hit; in the whole collection about 11% have one here. Unless noted, calls follow the shape of the dose curve; as a rule, active = well fitted inhibition curve with a large enough effect; inconclusive = small, poorly fitted or top-dose-only effect, or another doubt; inactive = no such curve, though single readings can be large or run the other way. Potency is read from the fitted curve at half-maximal effect.

`COc1ccc(C(C(=O)NC2CCCCC2)N(Cc2ccco2)C(=O)CNC(=O)c2ccco2)cc1` (stereo not given) gave HCV inhibitor 11%, Vaccinia mCherry -14% and Vaccinia Venus -7%.
For CC(C)CC(=O)Nc1ccc(Oc2ccc3c(c2)C(=O)NC3=O)cc1 the results were HCV inhibitor 12%, Pf growth 96h 13µM*, NS1 function inh 13% and Pf growth 48h 15%.
For CCCn1nc(C(=O)NNC(=O)C2CSC3(C)CCC(=O)N23)c2ccccc2c1=O (stereo not given) the results were HCV inhibitor 6%, Vaccinia mCherry -9%, Pf growth 96h -4%, Vaccinia Venus 1% and Pf growth 48h inconclusive.
`COc1cc(C)cc2oc(=O)c(CC(=O)NCCc3ccc(Cl)cc3)c(C)c12` gave Vaccinia mCherry -21% and Vaccinia Venus -13%.
CCc1nn2c(=O)cc(COC(=O)c3ccc(NC(=O)CCc4ccccc4)cc3)nc2s1 was read as Vaccinia mCherry -12% and Vaccinia Venus -15%.
For Cc1sc2ncn(CC(=O)N3CCN(c4ccccc4F)CC3)c(=O)c2c1S(=O)(=O)N1CCN(c2ncccn2)CC1 the results were Vaccinia mCherry -5% and Vaccinia Venus 1%.
Cc1ccc(C)n1-c1ccc(N2CCOCC2)c(Br)c1 was read as HCV inhibitor -5%, Pf growth 96h 15µM*, Vaccinia Venus -22% and NS1 function inh 7%.
For O=C1C(Cc2cccc([N+](=O)[O-])c2)S/C(=N/N=C/c2ccco2)N1c1ccccc1 (stereo not given) the results were HCV inhibitor 7%, Vaccinia mCherry -9%, Pf growth 96h -4%, Vaccinia Venus -2%, NS1 function inh 21% and Pf growth 48h 12%.
Screening O=C(N1CCOCC1)C(F)(F)C(F)(F)C(F)(F)C(F)(F)C(=O)N1CCOCC1 returned HCV inhibitor 15%, Pf growth 96h 12µM*, NS1 function inh 8% and Pf growth 48h 16%.
`CC1CCN(c2ccccc2NC(=O)c2ccc(C#N)cc2F)CC1` gave HCV inhibitor 10µM*, Vaccinia mCherry -6%, Pf growth 96h 19%, Vaccinia Venus -12%, NS1 function inh 0% and Pf growth 48h inconclusive.
CCc1cccc(C)c1NC(=S)NCC1CCN(c2ccc(OC)cc2)C1 (stereo not given) was read as HCV inhibitor -13%, Vaccinia mCherry inconclusive, Pf growth 96h -4%, Vaccinia Venus 7% and Pf growth 48h 3.3µM*.
`O=C(O)c1ccc(N/N=C/c2cn(Cc3ccc(F)cc3)c3ccccc23)cc1` gave HCV inhibitor -2%, Pf growth 96h 79%, NS1 function inh 10% and Pf growth 48h 24%.
`COc1ccccc1/C=C1\CCC(C2CCCC2)C1=O` (stereo not given) gave HCV inhibitor -10%, Pf growth 96h 15µM*, NS1 function inh 3% and Pf growth 48h 57%.
For O=C(c1ccc(-c2ccccc2)cc1)N1CCN(c2ccc3c(c2)C2CC3CCN2C(=O)OCc2ccccc2)CC1 (stereo not given) the results were Vaccinia mCherry 1% and Vaccinia Venus -12%.
For CCCNC(=O)N1[C@H]2CC[C@@H]1C(C(=O)OC)=C(c1ccc(F)cc1OCc1ccccc1)C2 the results were HCV inhibitor 17%, Vaccinia mCherry -26%, Pf growth 96h inconclusive, Vaccinia Venus -5% and Pf growth 48h inconclusive.
`CCc1ccc(CN2CCC(C(=O)Nc3cccc(-c4nnc(C)s4)c3)CC2)o1` gave HCV inhibitor -18%, Vaccinia mCherry -2%, Pf growth 96h 34%, Vaccinia Venus -25%, NS1 function inh 4% and Pf growth 48h inconclusive.
For COc1ccc(CNC(=O)C2(CC3CC(c4ccccc4)=NO3)CCN(C(=O)C3(C)CC3)CC2)cc1 (stereo not given) the results were HCV inhibitor -2%, Vaccinia mCherry 6% and Vaccinia Venus -17%.
Screening CN(C)C(=O)COC(=O)c1cc(Cl)cc(Cl)c1N returned HCV inhibitor 4%, Pf growth 96h 34% and NS1 function inh -7%.
Cc1ccc(S(=O)(=O)CC(O)COc2ccc(F)cc2Cl)cc1 (stereo not given) was read as HCV inhibitor -14%, Vaccinia mCherry inactive, Pf growth 96h 0%, Vaccinia Venus -25%, NS1 function inh -1% and Pf growth 48h -1%.
Screening CC(C)N1CC=C(c2c[nH]c3ccccc23)CC1 returned HCV inhibitor inconclusive, Pf growth 96h inconclusive, Vaccinia Venus inconclusive, NS1 function inh 9% and Pf growth 48h 1µM*.
For COc1ccc(/C=C/C(=O)Nc2cc(F)ccc2C)cc1S(=O)(=O)N1CCOCC1 the results were HCV inhibitor inconclusive, Vaccinia mCherry inactive, Pf growth 96h inconclusive, Vaccinia Venus -29% and Pf growth 48h 15µM*.
`S=c1[nH]c2ncccc2o1` gave HCV inhibitor 6%, Vaccinia mCherry inactive, Pf growth 96h 2.1µM*, Vaccinia Venus -6%, NS1 function inh -1% and Pf growth 48h -7%.
For Cc1ccc(S(=O)(=O)/N=C2\C=C(Nc3ccc(O)cc3)C(=O)c3ccccc32)cc1 the results were HCV inhibitor 6.3µM*, Vaccinia mCherry 5µM* and Vaccinia Venus 2.2µM*.
`Nc1nnc(CSCc2ccc(Cl)cc2Cl)s1` gave HCV inhibitor 12%, Vaccinia mCherry -10%, Pf growth 96h 2%, Vaccinia Venus -9%, NS1 function inh -4% and Pf growth 48h 18%.
`CN1CCN(c2nc3c(c(=O)[nH]c(=O)n3C)n2CCSc2nc3ccccc3s2)CC1` gave HCV inhibitor 3%, Vaccinia mCherry inactive, Pf growth 96h inconclusive, Vaccinia Venus 0%, NS1 function inh 0% and Pf growth 48h 0%.
`CC(C)c1ccc(-c2csc3ncnc(N4CCN(C)CC4)c23)cc1` gave HCV inhibitor inconclusive, Vaccinia mCherry inactive, Pf growth 96h inconclusive, Vaccinia Venus -23%, NS1 function inh -1% and Pf growth 48h inconclusive.
Screening CC1CCCN(S(=O)(=O)c2ccc(C(=O)Nc3ccccc3-c3nc4ccccc4[nH]3)cc2)C1 (stereo not given) returned HCV inhibitor inconclusive, Vaccinia mCherry inactive, Pf growth 96h inconclusive, Vaccinia Venus -9%, NS1 function inh -9% and Pf growth 48h 1.5µM*.

Screens: PubChem, National Center for Advancing Translational Sciences (NCATS)
